Experimental data from PubChem BioAssay (NCI).
Several values for one entry are separate records, joined by “and”; a condition that tells them apart may be missing. Equal values may be shown once. About 83,000 compounds went through this panel and 20% of them were active in at least one assay; those are over-represented in the sample as a whole.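 Activity criterion: percent growth below 10, measured after cells in 96-well plates were exposed to a single compound concentration for 48 hours.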 Activity calls are given as the source filed them.

The compounds below were run on MDA-MB-468 breast (assay: NCI-60 one-dose screen, 48 h (100 = growth as untreated, 0 = no growth, -100 = all killed)). Settings: 10 µM unless noted.

Row | SMILES | growth
1 | O=C(Nc1ccccc1C(=O)NCC1CC1)c1cccs1 | 102% (inactive)
2 | CCOC(=O)Nc1nc2ccccc2[nH]1 | 99.4% (inactive) and 26.8% (inactive)
3 | OCC1OC(n2cnc3c(N/N=C\c4ccccn4)ncnc32)C(O)C1O (stereo not drawn) | -24% (active)
4 | COc1cc2oc(-c3cccc(NC(=O)c4cc(NC(=O)[C@H](C)NC(=O)OC(C)(C)C)ccc4C)c3)cc(=O)c2c(OC)c1OC | 84.3% (inactive)
5 | N#CCCN1C/C(=C/c2ccc(Br)cc2)C(=O)/C(=C/c2ccc(Br)cc2)C1 | -71.3% (active)
6 | Oc1[nH]c2ccc(Cl)cc2c1N=Nc1nc(N=Nc2c(O)[nH]c3ccc(Cl)cc23)nc(N2CCCCC2)n1 | 18.1% (inactive)
7 | Cc1ccc(-c2cc(-c3cccc(Nc4ccnc5cc(Cl)ccc45)c3)nc3nc(N)[nH]c(=O)c23)cc1 | 28% (inactive)
8 | C[C@H](C(=O)N[C@@H](Cc1ccc(-c2ccccc2)cc1)C(=O)NC1CC(C)(C)NC(C)(C)C1)c1ccc(-c2ccccc2)c(F)c1 | -65.9% (active)
9 | O=C(Nc1ccc(Cl)c(Cl)c1)Nc1ccc(Cl)c(Cl)c1 | -78.5% (active) and 10.4% (inactive)
10 | COc1ccc(C(=O)C/C(=C\c2ccc(Cl)cc2)C(=O)NCc2ccccc2)cc1 | 69.7% (inactive)
11 | CN(C)c1ccc(/C=C/C2=[N+](C)c3ccccc3C2(C)C)cc1 | 6.5% (active)
12 | CC(=O)c1cc2c(N)c(C(=O)Nc3cccc4c3OCCO4)sc2nc1C | 86.1% (inactive)
13 | Cc1ccc(C)c(C(O)(c2cc(C)ccc2C)C2(O)CCCCC2)c1 | 90.5% (inactive)
